In PubChem BioAssay (Tox21):
Results filed as inconclusive are left out. Active and inactive are the calls of the source. Unless noted, calls come from the whole dose curve; as a rule, active = well fitted curve in the direction sought with a large enough effect in the repeat runs; inconclusive = weak or mixed curves; inactive = no such curve, though single readings can be large; an effect the other way counts as inactive or inconclusive.

Experiments:
[1] = target: Thyrotropin receptor (Homo sapiens) (UniProt P16473); assay: qHTS assay to identify small molecule agonists of the thyroid stimulating hormone receptor (TSHR) signaling pathway (AID 1224843; calls by dose curve; note: nearly all actives have a fitted effect of over 45% in size)
Chain of Thyrotropin receptor (Homo sapiens) (P16473 whole entry, looked up): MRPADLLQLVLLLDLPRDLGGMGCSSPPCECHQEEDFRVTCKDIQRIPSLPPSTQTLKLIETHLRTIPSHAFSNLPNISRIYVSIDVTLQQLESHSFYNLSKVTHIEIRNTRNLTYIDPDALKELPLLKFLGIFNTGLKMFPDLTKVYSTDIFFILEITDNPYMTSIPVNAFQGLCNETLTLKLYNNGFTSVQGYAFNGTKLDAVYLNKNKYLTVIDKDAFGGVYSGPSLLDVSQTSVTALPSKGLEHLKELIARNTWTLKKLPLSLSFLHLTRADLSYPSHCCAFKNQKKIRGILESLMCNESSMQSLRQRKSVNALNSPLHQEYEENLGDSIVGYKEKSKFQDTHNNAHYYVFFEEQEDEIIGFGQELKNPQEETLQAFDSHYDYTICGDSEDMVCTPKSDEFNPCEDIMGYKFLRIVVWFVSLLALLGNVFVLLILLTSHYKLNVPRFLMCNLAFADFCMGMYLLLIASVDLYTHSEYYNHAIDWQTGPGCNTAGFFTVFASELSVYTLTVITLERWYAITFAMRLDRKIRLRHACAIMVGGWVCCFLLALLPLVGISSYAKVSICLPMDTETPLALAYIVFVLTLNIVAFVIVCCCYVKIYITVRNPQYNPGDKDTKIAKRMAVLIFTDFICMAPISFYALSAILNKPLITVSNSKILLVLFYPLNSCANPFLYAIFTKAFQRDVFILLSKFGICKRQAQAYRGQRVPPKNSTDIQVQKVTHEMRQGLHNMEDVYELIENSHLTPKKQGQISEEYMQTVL
Procedure, shortened: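 HEK293 cells stably bearing the thyrotropin receptor were plated at 800 cells/well and challenged with compound (30 min, RT). Accumulated cAMP was quantified via cAMP-d2 competing for cryptate-tagged antibody.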

[2] = qHTS assay to identify small molecule agonists of the hypoxia (HIF-1) signaling pathway - cell viability counter screen (AID 1224844; calls by dose curve; note: nearly all actives have a fitted effect of over 50% in size; note: potency is the fitted concentration of half-maximal effect)
Procedure, shortened: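 ME-180 HRE-bla cells, 2,000/well, 0.5% dialyzed FBS; 5 hr settle, 17 hr compound at 37C/5% CO2; CCF4-AM reporter read first, then CellTiter-Glo luminescence after 30 min RT.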

[3] = qHTS assay to identify small molecule agonists of H2AX (AID 1224845; active = well fitted activation curve with a large enough effect in the signal ratio in the repeat runs, not every such curve was filed as active; the % refers to the signal ratio)
Procedure, shortened: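 Phospho-H2AX Ser139 measured by HTRF (ex 320 nm; em 665 and 620 nm) after 24 hr antibody incubation. Compounds, 15 concentrations, 0.76% DMSO, were applied to CHO-K1 cells for 3hr at 37C before lysis.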

[4] = qHTS assay to identify small molecule agonists of the hypoxia (HIF-1) signaling pathway (AID 1224846; active = well fitted activation curve with a large enough effect in the signal ratio in the repeat runs, not every such curve was filed as active; the % refers to the signal ratio)
Procedure, shortened: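 Cell line: CellSensor HRE-bla ME-180; 2,000 cells/well; 0.5% dialyzed FBS; 5 h preincubation; DMSO compound pin transfer; 17 h, 37C, 5% CO2; CCF4-AM added; bla FRET signal scored for activation.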

[5] = qHTS RealTime-Glo MT Cell Viability Assay in HepG2 cells - 24 hour (AID 1224867); note: nearly all actives have a fitted effect of over 50% in size; note: potency is the fitted concentration of half-maximal effect
Procedure, shortened: (§1)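 HepG2 cells were seeded at 600 cells/well together with NanoLuc luciferase and a cell-permeant prosubstrate, preincubated 5 h at 37 C/5% CO2, then pin-dosed with compounds in DMSO. Nonlytic luminescence from viable cells was read at each time point.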

[6] = qHTS RealTime-Glo MT Cell Viability Assay in HEK293 cells - 32 hour (AID 1224868); note: nearly all actives have a fitted effect of over 50% in size; note: potency is the fitted concentration of half-maximal effect
Procedure, shortened: (§2)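 HEK293 cells were seeded at 600 cells/well together with NanoLuc luciferase and cell-permeant prosubstrate, preincubated 5 h at 37 C/5% CO2, then given compound in DMSO by pintool. Luminescence from viable-cell prosubstrate reduction was read repeatedly over 40 h.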

[7] = A CellTox Green Cytotoxicity Assay to monitor cytotoxicity in HEK293 cells - 0 hour (AID 1224869); note: nearly all actives have a fitted effect of over 50% in size
Procedure, shortened: (§3)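 Nonlytic real-time cytotoxicity: HEK293 + CellTox Green reagent plated, 5 h preincubation, pintool compound addition (23 nL in DMSO), 37 C for 40 h, fluorescence measured at successive time points.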

[8] = qHTS RealTime-Glo MT Cell Viability Assay in HEK293 cells - 16 hour (AID 1224872); note: nearly all actives have a fitted effect of over 50% in size; note: potency is the fitted concentration of half-maximal effect
Procedure, shortened: as §2

[9] = qHTS RealTime-Glo MT Cell Viability Assay in HepG2 cells - 8 hour (AID 1224873); note: nearly all actives have a fitted effect of over 55% in size; note: potency is the fitted concentration of half-maximal effect
Procedure, shortened: (§4)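 Real-time viability: cells seeded at 600 per well together with NanoLuc and cell-permeant prosubstrate, compounds added after 5 h incubation. Luminescence tracked at 0, 8, 16, 24, 32 and 40 h of exposure.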

[10] = qHTS RealTime-Glo MT Cell Viability Assay in HEK293 cells - 40 hour (AID 1224874); details: RealTime-Glo luminescence; max response: active compounds read low; note: nearly all actives have a fitted effect of over 50% in size; note: potency is the fitted concentration of half-maximal effect
Procedure, shortened: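 Cells were seeded together with NanoLuc luciferase and a prosubstrate that viable cells reduce to a luciferase substrate. After a 5 h incubation at 37 C/5% CO2, compounds were added and luminescence was measured repeatedly during 40 h of treatment.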

[11] = A CellTox Green Cytotoxicity Assay to monitor cytotoxicity in HEK293 cells - 24 hour (AID 1224875); note: nearly all actives have a fitted effect of over 45% in size
Procedure, shortened: as §3

[12] = A CellTox Green Cytotoxicity Assay to monitor cytotoxicity in HepG2 cells - 16 hour (AID 1224876); note: nearly all actives have a fitted effect of over 45% in size
Procedure, shortened: (§5)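 Read-out is fluorescence of a cyanine dye excluded from live cells that stains DNA of dead HepG2 cells, with signal proportional to cytotoxicity. Plates were read at 0, 8, 16, 24, 32 and 40 h after compound addition.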

[13] = A CellTox Green Cytotoxicity Assay to monitor cytotoxicity in HepG2 cells - 24 hour (AID 1224878); note: nearly all actives have a fitted effect of over 45% in size
Procedure, shortened: as §5

[14] = A CellTox Green Cytotoxicity Assay to monitor cytotoxicity in HepG2 cells - 40 hour (AID 1224879); note: nearly all actives have a fitted effect of over 40% in size; note: potency is the fitted concentration of half-maximal effect
Procedure, shortened: as §5

[15] = qHTS assay to identify small molecule antagonists of the estrogen related receptor (ERR) signaling pathway from Tox21 library (AID 1224848); note: nearly all actives have a fitted effect of over 50% in size
Procedure, shortened: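 Reading was by luminescence 30 min after ONE-Glo addition. Before that, ERR cells at 2,000 per well had rested 6 h at 37 C/5% CO2 and then received pin-tooled compounds in DMSO for 18 h at 37 C.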

[16] = qHTS assay to identify small molecule agonists of the estrogen related receptor (ERR) signaling pathway from Tox21 library (AID 1224849; calls by dose curve; note: nearly all actives have a fitted effect of over 15% in size); details: ERR reporter cell line, ONE-Glo luciferase, 18 h; at 92.4 µM (top of the series) unless noted
Procedure, shortened: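 ERR cells, 6 h pre-incubation 37 C/5% CO2; cpd in DMSO pinned; 18 h 37 C; ONE-Glo added, 30 min RT; luminescence read. Agonist mode, qHTS.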

[17] = qHTS RealTime-Glo MT Cell Viability Assay in HepG2 cells - 40 hour (AID 1224870); note: nearly all actives have a fitted effect of over 50% in size
Procedure, shortened: as §4

[18] = qHTS RealTime-Glo MT Cell Viability Assay in HepG2 cells - 32 hour (AID 1224877); note: nearly all actives have a fitted effect of over 55% in size
Procedure, shortened: as §1

[19] = qHTS assay to identify small molecule agonists of H2AX - cell viability counter screen (AID 1224847; calls by dose curve;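 note: wild-type CHO-K1 cells; top concentration of the series differs between compounds; nearly all actives have a fitted effect of over 30% in size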)
Procedure, shortened: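 After overnight plating of 1000 CHO-K1 cells per well, a 15-concentration compound series was applied for 3 hr at 37C. Luminescence from CellTiter-Glo, read following 30 min at room temperature, reflected cell viability.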

[20] = A CellTox Green Cytotoxicity Assay to monitor cytotoxicity in HEK293 cells - 40 hour (AID 1224871); note: nearly all actives have a fitted effect of over 45% in size
Procedure, shortened: as §3
% is set by controls: 0 for no effect and ±100 for the full control effect.

CCOc1ccc(Cc2nccc3cc(OCC)c(OCC)cc23)cc1OCC
active: Potency [5] 12 µM | Potency [6] 6.01 µM | Potency [8] 9.52 µM | Potency [9] 12 µM | Potency [10] 5.35 µM | Potency [14] 7.56 µM
inactive: Potency [1] | Potency [2] | Potency [3] | outcome [4] | Potency [7] | Potency [11] | Potency [12] | Potency [13]

CC(C)=CCC/C(C)=C/CC/C(C)=C/CCC(=O)OC/C=C(\C)CCC=C(C)C
inactive: Potency [1] | Potency [2] | Potency [3] | outcome [4] | Potency [15] | activity change, positive = activation [16] -0.27% [at 42.5 µM] | Potency [5] | Potency [6] | Potency [7] | Potency [17] | Potency [8] | Potency [9] | max response [10] 2.19% | Potency [11] | Potency [12] | Potency [18] | Potency [13] | Potency [14]

CC1CC(C)C(=O)C1=O (stereo unspecified)
inactive: Potency [1] | Potency [2] | Potency [3] | outcome [4] | Potency [19] | Potency [5] | Potency [7] | Potency [17] | Potency [20] | Potency [9] | Potency [11] | Potency [12] | Potency [18] | Potency [13] | Potency [14]
active: Potency [6] 13.8 µM | Potency [10] 13.8 µM

CN1CC(=O)N2[C@H](c3ccc4c(c3)OCO4)c3[nH]c4ccccc4c3C[C@@H]2C1=O
inactive: Potency [1] | Potency [2] | Potency [3] | outcome [4] | Potency [19] | Potency [5] | Potency [6] | Potency [7] | Potency [17] | Potency [20] | Potency [8] | Potency [9] | max response [10] -16.3% | Potency [11] | Potency [12] | Potency [18] | Potency [13] | Potency [14]

COc1ccccc1Oc1c(NS(=O)(=O)c2ccc(C(C)(C)C)cc2)nc(-c2ncccn2)nc1OCCO
inactive: Potency [1] | Potency [2] | Potency [3] | outcome [4] | activity change, positive = activation [16] -21.1% [at 42.5 µM] | Potency [5] | Potency [6] | Potency [7] | Potency [17] | Potency [20] | Potency [8] | Potency [9] | max response [10] -19.3% | Potency [11] | Potency [12] | Potency [18] | Potency [13] | Potency [14]

Brc1cc(Br)c(Oc2cc(Br)c(Br)cc2Br)cc1Br
inactive: Potency [1] | Potency [3] | outcome [4] | Potency [19] | Potency [5] | Potency [6] | Potency [7] | Potency [17] | Potency [20] | Potency [8] | Potency [9] | max response [10] -1.98% | Potency [11] | Potency [12] | Potency [18] | Potency [13] | Potency [14]
active: Potency [2] 21.3 µM

Nc1cccc2c1CN(C1CCC(=O)NC1=O)C2=O (stereo unspecified)
inactive: Potency [1] | Potency [2] | Potency [3] | outcome [4] | Potency [19] | Potency [5] | Potency [6] | Potency [7] | Potency [17] | Potency [9] | max response [10] 2.81% | Potency [11] | Potency [12] | Potency [18] | Potency [13] | Potency [14]

CCOC(C)=O
inactive: Potency [1] | Potency [2] | Potency [3] | outcome [4] | Potency [19] | Potency [5] | Potency [6] | Potency [17] | Potency [20] | Potency [8] | Potency [9] | max response [10] 0.693% | Potency [11] | Potency [12] | Potency [18] | Potency [13] | Potency [14]
